ELG1 genotox = qHTS screen for small molecules that induce genotoxicity in human embryonic kidney (HEK293T) cells expressing luciferase-tagged ELG1. Potency, µM (titrated, usually from 46 µM), without a hit: at the top dose activity change, positive = activation, hits mostly activators. AID 504466, 2011. HEK293T ELG1-luciferase reporter, luminescence, 16 h. 330,000 compounds, 1.3% hits; further: % of control where 0% means no effect; nearly all actives have a fitted effect of over 60% in size
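ELG1-luciferase HEK293T cells, 2,000/well; compound pinned in; 16 hr, 37 °C, 5% CO2; ONE-Glo, 30 min RT; luminescence on CCD imager.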
FLuc counter = qHTS profiling assay for firefly luciferase inhibitor/activator using purifed enzyme and Km concentrations of substrates (counterscreen for miR-21 project). Luciferin 4-monooxygenase (Photinus pyralis), P08659. purified FLuc, Km substrates, luminescence inhibition. Potency, µM (top dose mostly 57.5 µM), for inactives: top-dose activity change, negative = inhibition, most hits filed as inhibitors. 360,000 compounds, 6.9% hits. AID 588342, 2011;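 further: plate controls were vehicle for no effect and reference inhibitor for full effect; nearly all actives have a fitted effect of over 55% in size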
Target sequence (P08659 whole entry, looked up): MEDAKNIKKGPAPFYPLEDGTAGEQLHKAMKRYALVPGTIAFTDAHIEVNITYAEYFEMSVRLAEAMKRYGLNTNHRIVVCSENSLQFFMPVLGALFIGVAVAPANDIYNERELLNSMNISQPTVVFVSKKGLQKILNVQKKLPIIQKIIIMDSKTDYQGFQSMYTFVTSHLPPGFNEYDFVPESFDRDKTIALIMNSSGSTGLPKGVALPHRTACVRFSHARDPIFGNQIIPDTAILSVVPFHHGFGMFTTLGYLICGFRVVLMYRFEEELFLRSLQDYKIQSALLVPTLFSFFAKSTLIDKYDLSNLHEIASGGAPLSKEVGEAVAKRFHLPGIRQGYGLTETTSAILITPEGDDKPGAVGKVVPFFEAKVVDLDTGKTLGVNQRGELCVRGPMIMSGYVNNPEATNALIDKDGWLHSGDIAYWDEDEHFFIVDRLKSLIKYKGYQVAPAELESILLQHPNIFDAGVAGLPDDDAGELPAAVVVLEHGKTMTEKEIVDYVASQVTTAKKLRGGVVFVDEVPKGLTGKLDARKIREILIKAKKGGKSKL
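Purified P. pyralis luciferase (10nM final) with 10uM D-luciferin and 10uM ATP (Km levels) in 50mM Tris acetate pH 7.5, 10mM Mg acetate, 0.01% Tween-20, 0.05% BSA; qHTS 6-point titration, ~60 µM downward; luminescence read.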
Rab9 prom act = qHTS Assay for Rab9 Promoter Activators; Huh7 Rab9 promoter-luciferase reporter, luminescence, 24 h; Potency, µM (doses to about 9.22 µM), without a hit: top-dose activation, negative = inhibition, usual class: activators; AID 485297, 2010; 320,000 compounds, 2.8% hits; further: % of control where 0% means no effect; nearly all actives have a fitted effect of over 60% in size
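Stable Rab9-luc Huh7, 1500 cells/well, 2 h settle; cmpd in DMSO, 24 h, 37 °C/5% CO2; luciferase reagent 10 min RT; luminescence.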
NPC1 promoter act = qHTS Assay for NPC1 Promoter Activators. Huh7 NPC1 promoter luciferase reporter, 24 h. Potency, µM (series often up to 9.22 µM), for the others: top-dose activation, most hits filed as activators. 320,000 compounds, 2.4% hits; further: % of control where 0% means no effect; nearly all actives have a fitted effect of over 60% in size
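Compounds in DMSO were transferred onto Huh7 NPC1-luciferase reporter cells pre-incubated 2 h; after 24 h at 37 °C, Amplite reagent was dispensed and luminescence recorded 10 min later.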
SMN2 splice up = qHTS Assay for Enhancers of SMN2 Splice Variant Expression; 210,000 compounds, 2.8% hits; Potency, µM (top dose mostly 46.1 µM), without a hit: at the highest dose activity change, positive = activation, actives largely listed as activators; AID 1458, 2008; HEK293 SMN2-luciferase splicing reporter, luminescence, 30-36 h; further: % of control where 0% means no effect; nearly all actives have a fitted effect of over 55% in size
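HEK293 cells carry an SMN2 […]–luciferase reporter in which exon 7 inclusion puts luciferase in frame. Cells were plated 10-12 h before compound addition, then incubated 30-36 h at 37C. ONE-Glo luminescence was read; sodium butyrate at 4.5 mM final served as control.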
The depositor's hits bear a star; ! = a repeat was not active; [ ] = dose if it differs, or a comment. Sampled rows, rich in hits. Any-hit rate of the full collection: about 7.5%. The call rests on the fitted dose curve; in most records, active means well fitted curve in the direction sought with a large enough effect; inconclusive means small, poorly fitted or top-dose-only effect, or another doubt; inactive means no such curve, though single readings can be large; an effect the other way counts as inactive or inconclusive. Potency means the concentration at half of the fitted maximal effect.

How did CN1CCC(=NNC(=O)COc2ccc(Cl)cc2)CC1 do in these assays?
ELG1 genotox: 0.5%; FLuc counter: 5.2%; Rab9 prom act: 1.3%; NPC1 promoter act: -0.8%; SMN2 splice up: 8.8%

What do the screens show for `O=C(O)c1ccc(N/C(=N\S(=O)(=O)c2ccc(Cl)cc2)c2ccccc2)cc1`?
ELG1 genotox: 1.7%; FLuc counter: -17.7%; Rab9 prom act: -1.2%; NPC1 promoter act: -2.9%

Results for CCOC(=O)c1cnc(SCc2ccccc2)nc1N ?
ELG1 genotox: 7.31µM*; FLuc counter: 2.13µM*; Rab9 prom act: 0.891µM*; NPC1 promoter act: 1.58µM*; SMN2 splice up: 5.62µM*

Results for Cc1cccc(C)c1NC(=O)c1csc2c1CCCC2 ?
FLuc counter: -2.8%; SMN2 splice up: -4.1%

How did Cc1cc(=O)n(CC(=O)NC2CC2)c2c1c(C)nn2-c1ccccc1 do in these assays?
ELG1 genotox: 4.1%; FLuc counter: -5.7%; Rab9 prom act: -0.4%; NPC1 promoter act: 3.7%

How did COc1cccc(/C=N/Nc2nc3ccccc3n3cnnc23)c1 do in these assays?
ELG1 genotox: -1.2%; FLuc counter: -5.9%; Rab9 prom act: -6.8%; NPC1 promoter act: -1.2%; SMN2 splice up: -5.6%

Results for Cc1ccc(C(=O)c2ccc(N3CCOCC3)c(F)c2)cc1 ?
ELG1 genotox: 9.1%; FLuc counter: 16.9µM*; Rab9 prom act: 29.7%; NPC1 promoter act: 19.3%; SMN2 splice up: -39.0%

What do the screens show for `COCC(=O)Nc1cc(C(=O)NCCc2ccccc2)ccc1Cl`?
ELG1 genotox: inconclusive; FLuc counter: inconclusive; Rab9 prom act: 2µM*; NPC1 promoter act: 1.78µM*; SMN2 splice up: 0.631µM*

How did Cc1cc(C)c(C#N)c(OCC(=O)c2ccc(Br)cc2)n1 do in these assays?
ELG1 genotox: -0.9%; FLuc counter: -0.5%; Rab9 prom act: 6.2%; NPC1 promoter act: 0.9%; SMN2 splice up: -10.8%

What do the screens show for `O=C(Oc1ccc(Cl)cc1)N1CCCCC1`?
ELG1 genotox: 16.4µM*; FLuc counter: 23.9µM*; Rab9 prom act: 23.0%; NPC1 promoter act: 15.2%; SMN2 splice up: 17.3%

How did Cc1nc(-c2cccc(N)c2)cs1 do in these assays?
ELG1 genotox: 18.7%; FLuc counter: -15.0%; Rab9 prom act: -1.0%; NPC1 promoter act: 10.6%; SMN2 splice up: 6.9%

Results for Cc1ccc(O)c(NC(=O)c2noc3c2CCCCC3)c1 ?
ELG1 genotox: inconclusive; FLuc counter: 4.78µM*; Rab9 prom act: inconclusive; NPC1 promoter act: 2.82µM*; SMN2 splice up: 3.98µM*!

How did C[C@@H]1CN(C2CCN(Cc3nc(CC4CC4)no3)CC2)C[C@H](C)O1 do in these assays?
ELG1 genotox: 3.0%; FLuc counter: inconclusive; Rab9 prom act: 1.0%; NPC1 promoter act: -2.8%

What do the screens show for `O=C(Nc1ccccc1C(=O)O)c1cc(S(=O)(=O)N2CCCCC2)c(Cl)cc1Cl`?
ELG1 genotox: -17.7%; FLuc counter: inconclusive; Rab9 prom act: 12.5%; NPC1 promoter act: -0.7%

How did Cc1cc(C)cc(NC(=O)c2oc3ccc4c(c3c2C)C(=O)CC(C)(C)O4)c1 do in these assays?
FLuc counter: 0.757µM*

What do the screens show for `O=C(Nc1ccc(C(=O)O)cc1)/C(=C\C=C\c1ccccc1)NC(=O)c1ccccc1Br`?
ELG1 genotox: 0.6%; FLuc counter: 0.169µM*; Rab9 prom act: 3.16µM*; NPC1 promoter act: 2µM*

How did S=C(Nc1ccccn1)c1ccccn1 do in these assays?
ELG1 genotox: 12.6µM*; FLuc counter: 7.57µM*; Rab9 prom act: 2.51µM*; NPC1 promoter act: 2.82µM*; SMN2 splice up: 20µM*

How did CC(C)c1ccc(NC(=O)c2csnn2)cc1 do in these assays?
ELG1 genotox: 1.16µM*; FLuc counter: 2.13µM*; Rab9 prom act: 1.78µM*; NPC1 promoter act: 1.58µM*; SMN2 splice up: inconclusive

Results for Cc1onc(NC(=O)c2ccc(Cl)cc2Cl)c1Br ?
ELG1 genotox: inconclusive; FLuc counter: inconclusive; Rab9 prom act: 3.16µM*; NPC1 promoter act: inconclusive

What do the screens show for `COc1ccc(/C=C2\SC(=Nc3ccccc3OC)NC2=O)cc1`?
ELG1 genotox: -1.2%; FLuc counter: 5.36µM*; Rab9 prom act: 3.7%; NPC1 promoter act: -25.7%

What do the screens show for `Cc1cccc(NC(=O)/C(C#N)=C/c2ccc(Cl)cc2)n1`?
ELG1 genotox: -3.3%; FLuc counter: 2.39µM*; Rab9 prom act: -0.1%; NPC1 promoter act: 1.0%

Results for Cc1ccc(C(=O)Nc2cccnc2Cl)cc1Cl ?
ELG1 genotox: 18.3µM*; FLuc counter: 16.9µM*; Rab9 prom act: inconclusive; NPC1 promoter act: inconclusive

Results for Cc1nccc2[nH]c(=O)c(C(=O)NC(C)CCc3ccccc3)cc12 (configuration not stated) ?
ELG1 genotox: -0.6%; FLuc counter: 1.2%; Rab9 prom act: -2.9%; NPC1 promoter act: -4.2%

How did COc1cccc(Nc2cc(-c3ccccc3)nc(C)n2)c1 do in these assays?
FLuc counter: 26.9µM*

Results for O=C(Nc1noc2ccccc12)c1cccc(F)c1 ?
FLuc counter: 2.39µM*; SMN2 splice up: inconclusive

What do the screens show for `NS(=O)(=O)c1ccc(CCNC(=O)C2CCCN2C(=O)OCc2ccccc2)cc1` (configuration not stated)?
ELG1 genotox: -1.4%; FLuc counter: -0.8%; Rab9 prom act: -33.7%; NPC1 promoter act: -1.2%; SMN2 splice up: -12.6%

What do the screens show for `CC(C)N(Cc1cc2ccccc2[nH]c1=O)C(=O)C(C)(C)C`?
ELG1 genotox: -0.4%; FLuc counter: 1.5%; Rab9 prom act: 11.3%; NPC1 promoter act: -5.9%; SMN2 splice up: 0.1%

Results for COc1cccc(-c2nc3ccccc3s2)c1O ?
ELG1 genotox: 1.46µM*; FLuc counter: 0.338µM*; Rab9 prom act: inconclusive; NPC1 promoter act: inconclusive; SMN2 splice up: 7.08µM*

How did O=C(NCC1CCCO1)c1ccc2c(c1)OCO2 (configuration not stated) do in these assays?
ELG1 genotox: 9.5%; FLuc counter: 3.8%; Rab9 prom act: 18.7%; NPC1 promoter act: 4.9%; SMN2 splice up: -6.3%

Screening results deposited in PubChem BioAssay by National Center for Advancing Translational Sciences (NCATS).
